Screens (PubChem BioAssay)
ATXN viability = cell viability loss in ATXN counter-screen; S2 cells (HEK-293 line with an ATXN2-luciferase reporter) viability, CellTiter-Fluor protease fluorescence, 24 h; Potency, µM (doses to about 56.7 µM), hits mostly cytotoxic; hit rate 0.49% among 400,000; AID 651635; also: potency is read from the fitted curve at half-maximal effect; nearly all actives have a fitted effect of over 40% in size
IL-1B inflam inh = inhibitors of inflammasome signaling (IL-1 beta secretion); AID 743279; activity change, % at 57.5 µM; THP-1 LPS/ATP IL-1B secretion, AlphaLISA, 16 h; hits give low values; hit rate 4.7% among 360,000; in the data active = activity change below about -50%; inconclusive = mostly about -30% to -49%; also: % is scaled to controls: 0 for no effect and ±100 for the full control effect
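THP-1 cells pretreated 1 hr with compounds (up to 57.5 uM final), then stimulated with LPS (250 ng/mL final) plus ATP (1.25 mM final); secreted IL-1B measured by AlphaLISA after 16 hr, decreased signal indicating inhibition.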
ATXN2 expr inh = inhibitors of ATXN2 expression; HEK-293 ATXN2-luciferase reporter, luminescence, 24 h; Potency, µM (titrated, usually from 57 µM), inactives show at the highest dose activity change, negative = inhibition, actives largely listed as inhibitors; hit rate 0.72% among 360,000; also: potency is read from the fitted curve at half-maximal effect; % is scaled to controls: 0 for no effect and ±100 for the full control effect; nearly all actives have a fitted effect of over 55% in size
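ATXN2-luciferase reporter cells (luciferase flanked by upstream and downstream ATXN2 gene portions) were treated 24 h at 37 °C with compounds at up to 57 uM. SteadyGlo luminescence gave expression; GF-AFC fluorescence gave viability.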
USP1-UAF1 inh = blocks the human USP1/UAF1 deubiquitinase complex; hit rate 0.23% among 390,000; recombinant USP1/UAF1, Ub-Rhodamine cleavage fluorescence; Potency, µM (doses to about 57.1 µM), for inactives: at the top dose activity change, negative = inhibition, actives largely listed as inhibitors; O94782; also: potency is read from the fitted curve at half-maximal effect; % is scaled to controls: 0 for no effect and ±100 for the full control effect; nearly all actives have a fitted effect of over 60% in size
Target sequence (O94782 whole entry, looked up): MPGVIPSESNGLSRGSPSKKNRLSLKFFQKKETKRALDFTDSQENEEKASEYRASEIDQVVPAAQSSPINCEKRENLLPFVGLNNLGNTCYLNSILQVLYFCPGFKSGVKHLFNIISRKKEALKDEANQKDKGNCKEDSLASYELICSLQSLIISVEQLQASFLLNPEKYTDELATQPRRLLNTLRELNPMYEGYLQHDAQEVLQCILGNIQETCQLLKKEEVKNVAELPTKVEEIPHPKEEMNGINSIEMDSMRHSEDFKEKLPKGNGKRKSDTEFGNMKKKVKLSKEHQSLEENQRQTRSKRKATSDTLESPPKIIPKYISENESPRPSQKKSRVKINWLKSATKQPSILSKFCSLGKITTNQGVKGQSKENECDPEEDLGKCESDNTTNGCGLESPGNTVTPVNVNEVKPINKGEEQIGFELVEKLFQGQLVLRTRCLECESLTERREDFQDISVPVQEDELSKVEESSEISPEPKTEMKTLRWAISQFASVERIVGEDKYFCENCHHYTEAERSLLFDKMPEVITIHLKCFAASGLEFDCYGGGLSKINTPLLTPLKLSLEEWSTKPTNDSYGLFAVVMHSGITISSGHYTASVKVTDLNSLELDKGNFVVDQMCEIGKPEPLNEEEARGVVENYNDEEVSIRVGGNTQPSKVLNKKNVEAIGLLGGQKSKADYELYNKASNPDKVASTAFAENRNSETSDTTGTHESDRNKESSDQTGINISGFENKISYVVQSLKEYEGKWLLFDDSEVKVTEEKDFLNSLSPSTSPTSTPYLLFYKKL
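1 nM enzyme complex + cpd, 15 min RT; start with Ub-Rho 150nM final; kinetic fluorescence ex 480/em 540, 6 reads q60 s. Buffer 50mM HEPES pH 7.8, 0.5mM EDTA, 0.1 mg/ml BSA, 1mM TCEP, 0.01% Tween-20.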
USP2a block = inhibitors of human ubiquitin-specific protease USP2a; USP2 core, Ub-CHOP2 coupled fluorogenic reporter, 485/531; Potency, µM (highest dose often 38.3 µM), for the others: at the top dose activity change, negative = inhibition, most hits filed as inhibitors; hit rate 0.01% among 330,000;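 also: potency is read from the fitted curve at half-maximal effect; plate controls were DMSO wells for no effect and full inhibition by NEM control for full effect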
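USP2 core (10nM final) preincubated 30min RT with compound in 20mM Tris-HCl pH 8.0, 2mM CaCl2, 2mM beta-mercaptoethanol, 0.05% CHAPS; 25nM Ub-CHOP2 plus 25nM reporter substrate added, fluorescence (Ex485/Em531) read after 60min.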
* = called active by the depositor; i = inactive; u = inconclusive; x = no result shown; ! = a repeat was not active; [ ] = remark or other dose. The list is not random: actives were taken first. Their share in the collection is about 4.8%. Unless noted, calls follow the shape of the dose curve; as a rule, active = well fitted curve in the direction sought with a large enough effect; inconclusive = small, poorly fitted or top-dose-only effect, or another doubt; inactive = no such curve, though single readings can be large; an effect the other way counts as inactive or inconclusive.

SMILES	ATXN viability	IL-1B inflam inh	ATXN2 expr inh	USP1-UAF1 inh	USP2a block
COc1ccc(CCN(Cc2nc3ccccc3c(=O)[nH]2)C(=O)c2ccco2)cc1	i	3	1%	-10%	-1%
O=C(c1ccc2c3c(cccc13)CC2)C1CCCN(C(=O)c2cccnc2)C1 (centres undefined)	i	1	x	-21%	0%
CC(=O)c1c(C)n([O-])c2cc(F)c(F)cc2[n+]1=O	u	-100*	-2%[11.3 µM]	-23%	2%
C#CCOCCOCCOCCNc1nc(N2CCOCC2)nc(N2CCN(C(=O)CCCCCCCCCCNC(=O)[C@H](CO)n3cc(CCCCCN)nn3)CC2)n1	i	-21	-4%	-29%	-4%
Cc1cccc(NC(=O)CSc2nnc(CNC(=O)c3ccco3)n2C)c1C	i	3	-6%	-3%	2%
CC(NCC(O)COC1CCC(C(C)(C)C)CC1)c1ccccc1 (centres undefined)	x	-67*	x	-23%	0%
Oc1ccccc1CN1CCCC(N2CCc3ccccc3C2)C1 (centres undefined)	i	-8	-16%	-17%	4%
CCN(Cc1ccccc1)c1ncnc2c1cnn2-c1ccc(F)cc1	i	x	65%	-12%	x
CCS(=O)(=O)Nc1ccc(C(=O)c2ccccc2)cc1	i	-52*	-12%	4%	-7%
CCOc1ccc(CCN2C(=S)N([C@@H](Cc3ccc(O)cc3)CN3CCCC3CN3C(=S)NC[C@@H]3Cc3ccc(O)cc3)C[C@@H]2CC(C)C)cc1 (some centres undefined)	i	-69*	u	u	x
CCc1ccc(Nc2ccc3nonc3c2[N+](=O)[O-])cc1	i	-18	30%	-7%	x
CCCc1ccc(C2=Nn3c(nnc3C(C)C)SC2)cc1	i	-91*	u	u	0%
CCOC(=O)/C(=N\Nc1ccc(Cl)cc1)c1csc(Nc2ccccc2)n1	u	-73*	2%	-19%	-10%
CCC(=O)OCCNc1cc(Sc2nc3ccccc3s2)c2nonc2c1[N+](=O)[O-]	8.9µM*	-14	6.3µM*	u	-2%
Cc1ccc(NC2=C(CC(=O)O)C(c3ccc(F)cc3)N(c3ccc(C)cc3)C2=O)cc1 (centres undefined)	u	x	-7%	-35%	x
O=S(Cc1ccc(Cl)cc1)CC(O)(c1ccccc1)c1ccccc1 (centres undefined)	x	14	x	-21%	0%
COc1ccc(OC)c(CN2CCC3(CCC(CNC(=O)c4ccco4)O3)CC2)c1 (centres undefined)	i	x	x	x	x
CN(C)c1c2ccccc2nc2c(F)c(F)c(F)c(F)c12	x	-96*	u	-24%	3%
Cn1c(=O)c([N+](=O)[O-])c(-n2cnc3ccccc32)c2ccccc21	u	-98*	u	-13%	2%
C/C(=N\NC(=O)C1COc2ccccc2O1)c1ccc(C)o1 (centres undefined)	i	17	-12%	1%	-1%
CCOc1ccc(-c2nnc3sc(-c4ccccc4OC)nn23)cc1	i	-14	-11%	-8%	x
CN(C)CCNc1nc2sc3c(c2c(=O)n1-c1ccc(F)cc1)CCCCC3	i	-54*	-1%	-5%	0%
O=c1cc(C(Cl)(Cl)Cl)oc2c1ccc1ccccc12	x	-73*	u	-11%	1%
Cc1ccc2nc(SCC(=O)Nc3ccc(F)c([N+](=O)[O-])c3)[nH]c2c1	i	-64*	-8%	-11%	2%
O=C(C1CCC1)N1CCC(O)(c2cccc(F)c2)CC1	i	-4	x	-17%	1%
SMILES	ATXN viability	IL-1B inflam inh	ATXN2 expr inh	USP1-UAF1 inh	USP2a block
CCN(CC)Cc1cc(Nc2c3ccccc3nc3c4ccccc4n(C)c23)cc(CN(CC)CC)c1O	32µM*	-113*	20µM*	-11%	x
COc1cccc(CN2CCC3(CCC(CNC(=O)c4cc(C)nn4C)O3)CC2)c1OC (centres undefined)	i	x	x	x	x
O=C(OCC(=O)c1ccccc1Cl)C1=NN(c2ccccc2)C(=O)CC1	u	-4	11%	-11%	1%
Cc1cc(/C=c2/sc3nc4ccccc4n3c2=O)c(C)n1-c1ccccn1	i	-58*	-84%	-13%	7%
O=c1[nH]c2ccc(NCc3ccccc3OCc3ccc(Cl)cc3)cc2[nH]1	u	0	u	-15%	-9%
Cc1ccc(C)c(Oc2ncnc(N)c2[N+](=O)[O-])c1	i	-7	20%	-21%	3%
O=C(CSC1=NCCS1)N1N=C(c2cccs2)CC1c1ccc(F)cc1 (centres undefined)	u	-66*	x	-22%	x
S=C(Nc1ccc(Br)cc1)N1CCn2cccc2C1c1cccnc1 (centres undefined)	i	-65*	-23%	-4%	2%
O=C(CC(=O)OCc1ccccc1)OCc1ccccc1	i	19	2%	-20%	x
O=C1c2ccccc2-c2onc3c(N4CCN(C5CCCCC5)CC4)cc(NCCO)c1c23	x	x	x	16µM*	x
COc1ccc(NS(=O)(=O)c2cc3[nH]c(=O)c(=O)[nH]c3cc2C)cc1OC	x	x	x	-7%	x
Cc1ccc(C)c(NC(=O)CSc2nc3c(c(=O)n2C)SC(C)C3)c1 (centres undefined)	i	22	-22%	-25%	3%
CCCC[n+]1c(C)sc2ccc(C)cc21	i	8	-1%	-17%	0%
Cc1cn2cc(C(=O)N(C)CCO)cc(N[C@@H]3CCOc4cccc(C)c43)c2n1	x	x	3%	x	x
Cc1ccc(F)cc1-c1cc2nc(NCCCN(C)C)n(C)c(=O)c2s1	u	-8	32µM*	x	x
CCOC(=O)C1CCN(C(=O)c2c(C)oc3c2C(=O)c2ccccc2C3=O)CC1	u	-76*	u	u	1%
O=C(O)c1ccc(-c2cc3cccnc3c(-c3ccc4nonc4c3)n2)cc1	x	x	-24%	x	x
O=C(Nc1cc(Cl)ccc1-n1cncn1)c1cc(F)c(F)c(F)c1F	u	-93*	-15%	-25%	3%
CC1CCN(C2=NC(=O)/C(=C/c3ccccc3F)S2)CC1	i	-99*	27%	-7%	3%
CCC(C)Sc1cc(-c2nc3cc(C)ccn3c2NC2CCCCC2)ccc1OC (centres undefined)	u	-81*	u	-14%	-5%
c1cncc(Nc2c3ccccc3nc3ccccc23)c1	x	-94*	-22%	-12%	1%
CCc1ccc(O)c(C(=O)c2cnc3cc(-c4ccc(C)cc4)nn3c2)c1	u	x	3%	-21%	x
